# A selection: hits, their analogues and other compounds. The true share with any hit is near 8.6%.
# Marburg entry: Marburg virus entry inhibition; Marburg virus pseudotype entry/binding inhibition, cell-based; Potency, µM (highest dose often 49.2 µM), actives largely listed as inhibitors; 6.5% of 18,000 active
# Lassa entry: Lassa virus entry inhibition | AID 720533 | Lassa virus pseudotyped entry inhibition, cell-based qHTS | Potency, µM (highest dose often 49.2 µM), most hits filed as inhibitors | 4.1% of 18,000 active
# Hits are given with their value; i = inactive; ? = inconclusive; nt = not tested or not shown; ! = a repeat was not active; [ ] = another dose, or the depositor's remark. Calls follow the shape of the full dose curve; tested in HEK293 cells.
SMILES,Marburg entry,Lassa entry
C[C@@]12CCC=C[C@H]1[C@H](c1ccccc1Br)N(Cc1ccccc1)C2=O,20µM,i
O=C(NCCCN1CCCCCC1)[C@@H](c1ccccc1)C1CCCCC1,13µM,?
CCCCN1CC(N2CCCC2)CS1(=O)=O (stereo not drawn),i,i
CN1CC[C@]2(C)c3cc(O)ccc3N(C)[C@@H]12,11µM,i
OCc1c[nH]c2ccccc12,32µM!,32µM!
CC(=O)Oc1cc2c(c(C)c1OC(C)=O)CC=C1[C@]3(C)CC[C@]4(C)CC[C@@](C)(C(=O)O)CC4[C@]3(C)CC[C@]12C (stereo partly drawn),11µM,20µM
COc1ccc(C(=O)NCc2ccc(OCCN(C)C)cc2)cc1OC,i,i
C=CCCCN1C=C(C(C)=O)C(c2ccccc2)NC1=O (stereo not drawn),i[8.59 µM],i[8.59 µM]
C=CCN=C1N[C@H](c2ccc(Br)cc2)C(C(=O)OC)=C(C)N1Cc1ccccc1,i[8.59 µM],i[8.59 µM]
CCN(Cc1ccncc1)Cc1ccc2c(c1)CN(C(=O)c1ccccc1-n1cccn1)CCO2,i,i
CC(=O)O[C@H](C(=O)O[C@@H]1C[C@@H](CCC[C@H]2O[C@H](C(=O)OC(C)C)CC[C@@H]2C)O[C@@H](CC#N)C1)c1ccccc1,i,i
COc1ccc(NC=O)c(C(=O)CCNC(C)=O)c1,i,i
CC(CC(C#N)(c1ccccc1)c1ccccc1)N(C)C (stereo not drawn),32µM,?
CN(C)CCOc1ccc(/C(=C(/CCCl)c2ccccc2)c2ccccc2)cc1,?,i
C=C(C#Cc1ccc(OC)cc1)CCN1C=C(C(=O)OCC)C(c2ccccc2)NC1=O (stereo not drawn),i[8.59 µM],i[8.59 µM]
C/C=C1/C2C=C(C)CC1(N)c1ccc(=O)[nH]c1C2 (stereo not drawn),i,i
CC(C)c1c(O)ccc2c1CCC1[C@@](C)(CO)CCC[C@@]21C (stereo partly drawn),i,?
Cc1noc(C)c1-c1nccc(N2CCNCC2)n1,i,i
CCOC(=O)C1CCCCN1C(=O)c1ccc(-n2cc(NC(=O)c3cccnc3)cn2)cc1 (stereo not drawn),i,i
COc1ccc(-c2oc3ccccc3c(=O)c2O)cc1OC,i,i
COc1cc(CN2CCOc3ccc(CN4CCC(Oc5cccnc5)CC4)cc3C2)ccc1F,?,i
CCCCCCCCCCCCCC/C(C(=O)O)=C(\C)C(=O)O,i,i
N=C(N)N1Cc2ccccc2C(O)C1 (stereo not drawn),i,i
COC1=C2C[C@H](C)C[C@H](OC)[C@H](O)[C@@H](C)/C=C(/C)[C@H](OC(N)=O)[C@@H](OC)/C=C\C=C(\C)C(=O)NC(=CC1=O)C2=O,i,i
Cn1ccc2c(C=Cc3ccc(F)cc3)cc3c(c21)C1CCC3O1 (stereo not drawn),i,i
SMILES,Marburg entry,Lassa entry
NCCCCC(N)C(=O)NC(Cc1ccc(O)cc1)C(=O)NC(CCCCN)C(=O)O (stereo not drawn),i,i
C=CCN1C(=O)C(CC(C)C)NC1=S (stereo not drawn),i,i
O=C([C@@H]1C[C@@H](Sc2nc3ccccc3[nH]2)CN1Cc1c(F)cccc1F)N1CCOCC1,?,i
O=S1(=O)CCSCCN1Cc1ccc(F)cc1F,i,i
FC(F)(F)c1cc(CO[C@H]2CCCN[C@H]2c2ccccc2)cc(C(F)(F)F)c1,10µM,25µM
CC(=O)OC[C@H]1O[C@H](C#Cc2ccccc2)C=C[C@H]1O,i[8.59 µM],i[8.59 µM]
COc1ccc2c(c1)-c1nc(-n3ncc(C(=O)NC[C@@H]4CCCN5CCCC[C@H]45)c3C)ncc1CC2,5µM,35µM
COc1ccc2c(c1)OC(C)CN(CCNC(=O)c1csc(-c3cccs3)n1)C2 (stereo not drawn),i,i
CC1=C[C@]2(O[C@H](COc3ccccc3)C1)C(=O)N(C)c1ccccc12,i[8.59 µM],i[8.59 µM]
CC1CC2CCC(O2)C(C)C(=O)OC(C)CC2CCC(O2)C(C)C(=O)OC(C)CC2CCC(O2)C(C)C(=O)OC(C)CC2CCC(O2)C(C)C(=O)O1 (stereo not drawn),5µM,1µM
CC(C)ON(C(C(=O)NO)C(C)C)S(=O)(=O)c1ccc(-c2ccccc2)cc1 (stereo not drawn),6.3µM,6.3µM
NC(=O)[C@@H]1CCCN1,i,i
O=c1c2ccccc2oc2cc(O)c(C3COCC(CO)C(O)C(O)C3O)c(O)c12 (stereo not drawn),14µM,i
COc1ccc(CCNC(=O)c2cnn(-c3nccc(-c4ccco4)n3)c2C)cc1,i,i
CN(CCc1ccc(Cl)c(Cl)c1)CCN1CCCCCC1,10µM,?
CS(=O)(=O)CCNCc1nc(-c2ccc3ncnc(Nc4ccc(OCc5cccc(F)c5)c(Cl)c4)c3c2)cs1,i,i
COc1ccc(-c2ccc(-c3cc(=O)oc4cc(OC)c(OC)c(OC)c34)cc2)cc1OC,i,18µM
C=C(C)CC(C)(C)C,i,i
COc1ccc(OC[C@@H]2CC3[C@@H](CC[C@@H](C)[C@H]3c3ccc(Br)cc3)C(=O)O2)cc1 (stereo partly drawn),i[8.59 µM],i[8.59 µM]
CO[C@H]1C[C@@H]2CC[C@@H](C)[C@@](O)(O2)C(=O)C(=O)N2CCCC[C@H]2C(=O)O[C@H](C(C)C[C@H]2CC[C@@H](O)[C@H](OC)C2)CC(=O)[C@H](C)/C=C(\C)[C@@H](O)[C@@H](OC)C(=O)[C@H](C)C[C@H](C)/C=C/C=C/C=C/1C (stereo partly drawn),?,i
CCN1C(=O)NC(c2ccco2)C(C(C)=O)=C1C (stereo not drawn),i[8.59 µM],i[8.59 µM]
C[C@H]1O[C@@H](O[C@H]2[C@@H](O)C[C@H](O[C@H]3[C@@H](O)C[C@H](O[C@H]4CC[C@@]5(C)[C@H](CC[C@@H]6[C@@H]5CC[C@]5(C)[C@@H](C7=CC(=O)OC7)CC[C@]65O)C4)O[C@@H]3C)O[C@@H]2C)C[C@H](O)[C@@H]1O,0.0891µM,?
COc1cccc2c1C(=O)c1c(O)c3c(c(O)c1C2=O)C[C@@](O)(C(=O)CO)C[C@@H]3OC1C[C@@H](N)[C@H](O)[C@H](C)O1 (stereo partly drawn),0.891µM,?
CC[C@H](C)[C@H](NC(=O)[C@H](C)NC(=O)[C@@H](N)C(C)C)C(=O)N[C@H](C(=O)N[C@H](C(=O)N[C@@H](CC(C)C)C(=O)N[C@H](C(=O)N[C@@H](CCCCN)C(=O)O)C(C)C)C(C)C)[C@@H](C)O,i,i
COc1cc2ncn(-c3cc(OC(C)c4ccccc4Cl)c(C(N)=O)s3)c2cc1OC (stereo not drawn),3.5µM,nt
SMILES,Marburg entry,Lassa entry
OC[C@@H]1O[C@H](OC2[C@@H](O)[C@@H](O)[C@@H](O)O[C@@H]2CO)[C@H](O)[C@@H](O)[C@@H]1OC1O[C@H](CO)[C@@H](O)[C@H](O)[C@@H]1O (stereo partly drawn),i,i
NC(=O)C1CCCN(Cc2ccc3c(c2)CN(Cc2cn[nH]c2-c2ccc(F)cc2)CCO3)C1 (stereo not drawn),i,i
COC(=O)CC1OC1[C@H](C)[C@@H](OC)C(C)C (stereo partly drawn),i[8.59 µM],nt
O=C(/C=C/c1ccc(/C=C/C(=O)Nc2ccc(C3=NCCN3)cc2)cc1)Nc1ccc(C2=NCCN2)cc1,?,i
CC(=O)O[C@H]1C[C@H](O[C@H]2[C@@H](O)C[C@H](O[C@H]3[C@@H](O)C[C@H](OC4CC[C@@]5(C)C(CC[C@@H]6[C@@H]5CC[C@]5(C)[C@@H](C7=CC(=O)OC7)[C@@H](O)C[C@]65O)C4)O[C@@H]3C)O[C@@H]2C)O[C@H](C)[C@H]1O[C@@H]1O[C@H](CO)[C@@H](O)[C@H](O)[C@H]1O (stereo partly drawn),?,2.82µM
CCCCOc1cc(C(=O)OCCN(CC)CC)ccc1N,i,i
CC1=C(O)C(=O)C=C2C1=CC=C1[C@]2(C)CC[C@@]2(C)C3C[C@](C)(C(=O)O)CC[C@@]3(C)CC[C@@]12C (stereo partly drawn),4µM,4.5µM
CC1(C)CN(Cc2ccccc2)C(=O)[C@@H]1CC(=O)Nc1ccccc1,i,nt
CC1=CC[C@@H](COc2ccccc2)O[C@@]2(C1)C(=O)Nc1ccccc12,i[8.59 µM],i[8.59 µM]

# High-throughput results as filed in PubChem BioAssay.
